The nature of experiment [1]: small molecules captured by biotinylated probe aFSTL3 – biochemical, small-molecule microarray, fluorescence 635/667, stem cell growth factor project, primary screen (AID 1064).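 Note: measures binding of the biotinylated anti-FSTL3 antibody to printed compounds.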 Particulars: higher = more signal.
The nature of experiment [2]: binders from COS7 lysate, DM2A8 probe, primary screen, torsin A project, cell lysate, small-molecule microarray, fluorescence 635/667 (AID 1065). Particulars: higher = more signal, COS7 lysate expressing mutant human TOR1A.
Experiment [3] is described as follows: small molecules captured by biotinylated probe aFGF2 – biochemical, small-molecule microarray, fluorescence 635/667, stem cell growth factor project, primary screen (AID 1067).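 Note: measures binding of biotinylated aFGF2 protein to printed compounds on slides; z-score merges feature fluorescence and signal-to-noise across triplicate slides.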 Particulars: higher = more signal.
A short description of experiment [4]: small molecules captured by biotinylated probe aFGF10 – biochemical, small-molecule microarray, fluorescence 635/667, stem cell growth factor project, primary screen (AID 1071).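 Note: score merges 667 nm spot intensity and signal to noise from triplicate slides.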 Particulars: higher = more signal.
For experiment [5], the target named is Neurogenic locus notch homolog protein 2 (Homo sapiens) (UniProt Q04721). The experiment can be described thus: small molecules binding Notch2 protein – biochemical, small-molecule microarray, 635 nm fluorescence, stem cell growth factors, primary screen (AID 1073). Particulars: higher = more signal.
Experiment [6] addresses Pro-neuregulin-1, membrane-bound isoform (Homo sapiens) (UniProt Q02297). Description: small molecules binding neuregulin-1 protein – biochemical, small-molecule microarray, fluorescence 635/667, psychiatric disease protein project, primary screen (AID 1075).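 Note: score combines 667 nm spot fluorescence with signal to noise.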 Particulars: NRG1 binding, 635 nm fluorescence, higher = more signal.
The subject of experiment [7] is Neuregulin-1 EGF-like domain. The experiment can be described thus: small molecules binding NRG1 EGF domain – biochemical, small-molecule microarray, 635 nm fluorescence, primary screen (AID 1081).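 Note: binding of the protein to compounds printed on small-molecule microarray slides.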 To be noted: higher = more signal.
Experiment [8] is described as follows: FRG1 expression reporter modulators in myotubes – cell-based, C2C12 myotubes, firefly/Renilla luciferase, luminescence, FRG1 inhibition for FSHD, primary screen (AID 1084). To be noted: FRG1 promoter luciferase, higher = more signal, called active from +8 up or from −8 down.
A short description of experiment [9]: small molecules captured by biotinylated probe aFST – biochemical, small-molecule microarray, fluorescence 635/667, stem cell growth factor project, primary screen (AID 1086).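 Note: score merges 667 nm fluorescence with signal-to-noise of each printed compound spot.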 Particulars: higher = more signal.
Experiment [10] is described as follows: binders of probe aHhip on microarray, primary screen, stem cell growth factor project, biochemical, small-molecule microarray, fluorescence 635/667 (AID 1087).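 Note: score merges spot fluorescence at 667nm with spot signal to noise ratio.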 Particulars: higher = more signal.
Experiment [11] deals with PRMT1 (protein arginine N-methyltransferase 1). The experiment can be described thus: small molecules binding arginine methyltransferase PRMT1 – biochemical, small-molecule microarray, 635 nm fluorescence, primary screen (AID 1088).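 Note: binding of Prmt1 protein to compounds spotted on small-molecule microarray slides.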 To be noted: higher = more signal.
The nature of experiment [12]: growth effects on S. cerevisiae YJM789 – YJM789 clinical isolate, OD600, 24 h, basal, primary screen (AID 1089).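 Note: growth of clinical yeast isolate S. cerevisiae YJM 789 seeded 1000 cells per well; test concentration not given here.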 To be noted: higher = more signal, called active from +8 up or from −8 down.
Experiment [13] in a line: S. pombe growth modifiers, basal conditions – strain 972, OD600, 24 h, no modulator, primary screen (AID 1090).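 Note: basal condition with compound alone and no growth modifier present; test concentration not given here.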 To be noted: S. pombe 972 growth, higher = more signal, called active from +8 up or from −8 down.
Experiment [14] in a line: budding yeast growth modifiers under rapamycin – strain BY4716, OD600, 96 h, primary screen (AID 1091). Note: test concentration not given here. To be noted: S. cerevisiae BY4716 + rapamycin, higher = more signal, called active from +8 up or from −8 down.
The target in experiment [15] is Torsin-1A-interacting protein 2 (Homo sapiens) (UniProt Q8NFQ8). Description: small molecules binding lysate-expressed LULL1 – cell lysate, human LULL1 lysate, 635/667 nm fluorescence, primary screen (AID 1092).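 Note: probe is lysate of COS7 cells overexpressing human LULL1; score merges per-feature 667 nm fluorescence with signal-to-noise.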 To be noted: small-molecule microarray, hLULL1 lysate binding, 635 nm fluorescence; higher = more signal.
Experiment [16] in a line: optical density change of DRC41 E. coli – strain DRC41, OD650, 24 h, E. coli filamentation project, primary screen (AID 1093).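 Note: MC1000 strain lacking acrAB efflux and sulA so SOS filamentation is blocked; test concentration not given here.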 To be noted: E. coli DRC41 growth, higher = more signal, called active from +8 up or from −8 down.
Experiment [17] is described as follows: probe aLefty2 binding to arrayed compounds – biochemical, biotinylated probe, 635/667 nm fluorescence, primary screen (AID 1094).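 Note: score merges spot fluorescence near 667 nm with spot signal-to-noise ratio.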 To be noted: small-molecule microarray, higher = more signal.
For experiment [18], the system named is Noggin (protein binding on small-molecule microarray). Description: small molecules binding Noggin protein – biochemical, 635/667 nm fluorescence, primary screen (AID 1095).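 Note: score merges 667 nm feature fluorescence with signal to noise over triplicate slides.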 To be noted: 635 nm fluorescence, higher = more signal.
The target in experiment [19] is Neurogenic locus notch homolog protein 3 (Homo sapiens) (UniProt Q9UM47). Description: small molecules binding NOTCH3 protein – biochemical, 635/667 nm fluorescence, primary screen (AID 1096). To be noted: small-molecule microarray, 635 nm fluorescence, higher = more signal.
Experiment [20] in a line: probe aEGFR binding to arrayed compounds – biochemical, biotinylated probe, 635/667 nm fluorescence, primary screen (AID 1097).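 Note: probe is a biotinylated anti-EGFR antibody binding compounds printed on slides; score combines fluorescence near 667 nm and signal to noise of each spot.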 Particulars: small-molecule microarray, higher = more signal.

Results on five compounds are retold here after PubChem BioAssay.

The source made the active and inactive calls.

Sequence of Neurogenic locus notch homolog protein 3 (Homo sapiens) (Q9UM47 whole entry, looked up): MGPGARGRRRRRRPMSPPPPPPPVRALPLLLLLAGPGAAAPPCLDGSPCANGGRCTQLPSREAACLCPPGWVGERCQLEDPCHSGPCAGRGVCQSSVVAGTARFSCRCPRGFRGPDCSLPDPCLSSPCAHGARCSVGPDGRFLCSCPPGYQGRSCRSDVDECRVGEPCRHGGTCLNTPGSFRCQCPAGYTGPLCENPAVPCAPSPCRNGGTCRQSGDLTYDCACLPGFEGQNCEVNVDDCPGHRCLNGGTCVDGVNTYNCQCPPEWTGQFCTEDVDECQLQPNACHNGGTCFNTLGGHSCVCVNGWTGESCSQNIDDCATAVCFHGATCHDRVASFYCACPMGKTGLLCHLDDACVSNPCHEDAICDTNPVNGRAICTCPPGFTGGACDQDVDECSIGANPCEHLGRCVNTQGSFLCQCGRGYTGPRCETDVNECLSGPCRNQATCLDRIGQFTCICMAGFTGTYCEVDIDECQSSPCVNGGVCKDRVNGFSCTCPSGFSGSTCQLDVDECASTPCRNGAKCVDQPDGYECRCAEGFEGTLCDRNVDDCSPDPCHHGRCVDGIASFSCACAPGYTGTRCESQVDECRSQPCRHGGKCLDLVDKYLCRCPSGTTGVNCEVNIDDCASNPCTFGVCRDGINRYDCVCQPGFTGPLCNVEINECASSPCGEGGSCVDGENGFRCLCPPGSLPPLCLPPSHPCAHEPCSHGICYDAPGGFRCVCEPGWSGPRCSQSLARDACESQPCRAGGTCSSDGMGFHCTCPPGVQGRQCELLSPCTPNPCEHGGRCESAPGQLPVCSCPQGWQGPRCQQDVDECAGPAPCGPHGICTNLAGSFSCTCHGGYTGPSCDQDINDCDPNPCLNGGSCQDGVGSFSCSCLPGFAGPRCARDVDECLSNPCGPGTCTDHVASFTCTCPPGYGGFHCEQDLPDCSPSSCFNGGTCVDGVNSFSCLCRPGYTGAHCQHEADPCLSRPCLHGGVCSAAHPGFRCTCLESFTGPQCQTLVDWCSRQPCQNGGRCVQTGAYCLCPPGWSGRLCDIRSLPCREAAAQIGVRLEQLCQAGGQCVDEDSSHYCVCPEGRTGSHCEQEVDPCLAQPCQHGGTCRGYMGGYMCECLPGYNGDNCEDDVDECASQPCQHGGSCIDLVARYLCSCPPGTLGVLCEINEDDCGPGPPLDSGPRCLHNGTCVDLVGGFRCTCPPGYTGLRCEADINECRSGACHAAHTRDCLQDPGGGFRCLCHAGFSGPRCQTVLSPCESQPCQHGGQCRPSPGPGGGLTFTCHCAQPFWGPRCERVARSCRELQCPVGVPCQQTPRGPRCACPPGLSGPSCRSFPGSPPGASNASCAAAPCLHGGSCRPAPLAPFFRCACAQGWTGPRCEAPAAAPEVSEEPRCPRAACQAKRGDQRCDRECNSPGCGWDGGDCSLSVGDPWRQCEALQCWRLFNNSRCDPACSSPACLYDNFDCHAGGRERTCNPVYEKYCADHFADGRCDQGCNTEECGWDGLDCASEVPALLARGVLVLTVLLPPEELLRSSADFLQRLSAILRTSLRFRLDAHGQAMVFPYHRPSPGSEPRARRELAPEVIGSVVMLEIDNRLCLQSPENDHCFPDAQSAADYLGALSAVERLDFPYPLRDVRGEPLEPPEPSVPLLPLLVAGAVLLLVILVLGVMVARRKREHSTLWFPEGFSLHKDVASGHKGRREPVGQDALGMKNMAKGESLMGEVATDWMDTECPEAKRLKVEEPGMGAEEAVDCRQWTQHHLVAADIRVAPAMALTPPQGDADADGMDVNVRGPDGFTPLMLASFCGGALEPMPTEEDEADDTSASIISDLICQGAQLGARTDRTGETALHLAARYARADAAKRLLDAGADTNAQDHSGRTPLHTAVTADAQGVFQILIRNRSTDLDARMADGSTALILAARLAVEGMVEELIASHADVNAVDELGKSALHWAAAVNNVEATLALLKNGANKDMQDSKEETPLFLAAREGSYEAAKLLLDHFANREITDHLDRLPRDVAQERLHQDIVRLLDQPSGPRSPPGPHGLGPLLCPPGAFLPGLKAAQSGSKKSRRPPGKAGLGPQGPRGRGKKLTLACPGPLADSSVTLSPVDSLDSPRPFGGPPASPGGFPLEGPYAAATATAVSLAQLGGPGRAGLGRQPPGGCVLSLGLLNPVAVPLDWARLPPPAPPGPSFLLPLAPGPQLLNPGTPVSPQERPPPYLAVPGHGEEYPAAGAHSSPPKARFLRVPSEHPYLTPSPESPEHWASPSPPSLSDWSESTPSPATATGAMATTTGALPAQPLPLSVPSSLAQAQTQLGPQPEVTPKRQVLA
Sequence of Neurogenic locus notch homolog protein 2 (Homo sapiens) (Q04721 whole entry, looked up, canonical isoform): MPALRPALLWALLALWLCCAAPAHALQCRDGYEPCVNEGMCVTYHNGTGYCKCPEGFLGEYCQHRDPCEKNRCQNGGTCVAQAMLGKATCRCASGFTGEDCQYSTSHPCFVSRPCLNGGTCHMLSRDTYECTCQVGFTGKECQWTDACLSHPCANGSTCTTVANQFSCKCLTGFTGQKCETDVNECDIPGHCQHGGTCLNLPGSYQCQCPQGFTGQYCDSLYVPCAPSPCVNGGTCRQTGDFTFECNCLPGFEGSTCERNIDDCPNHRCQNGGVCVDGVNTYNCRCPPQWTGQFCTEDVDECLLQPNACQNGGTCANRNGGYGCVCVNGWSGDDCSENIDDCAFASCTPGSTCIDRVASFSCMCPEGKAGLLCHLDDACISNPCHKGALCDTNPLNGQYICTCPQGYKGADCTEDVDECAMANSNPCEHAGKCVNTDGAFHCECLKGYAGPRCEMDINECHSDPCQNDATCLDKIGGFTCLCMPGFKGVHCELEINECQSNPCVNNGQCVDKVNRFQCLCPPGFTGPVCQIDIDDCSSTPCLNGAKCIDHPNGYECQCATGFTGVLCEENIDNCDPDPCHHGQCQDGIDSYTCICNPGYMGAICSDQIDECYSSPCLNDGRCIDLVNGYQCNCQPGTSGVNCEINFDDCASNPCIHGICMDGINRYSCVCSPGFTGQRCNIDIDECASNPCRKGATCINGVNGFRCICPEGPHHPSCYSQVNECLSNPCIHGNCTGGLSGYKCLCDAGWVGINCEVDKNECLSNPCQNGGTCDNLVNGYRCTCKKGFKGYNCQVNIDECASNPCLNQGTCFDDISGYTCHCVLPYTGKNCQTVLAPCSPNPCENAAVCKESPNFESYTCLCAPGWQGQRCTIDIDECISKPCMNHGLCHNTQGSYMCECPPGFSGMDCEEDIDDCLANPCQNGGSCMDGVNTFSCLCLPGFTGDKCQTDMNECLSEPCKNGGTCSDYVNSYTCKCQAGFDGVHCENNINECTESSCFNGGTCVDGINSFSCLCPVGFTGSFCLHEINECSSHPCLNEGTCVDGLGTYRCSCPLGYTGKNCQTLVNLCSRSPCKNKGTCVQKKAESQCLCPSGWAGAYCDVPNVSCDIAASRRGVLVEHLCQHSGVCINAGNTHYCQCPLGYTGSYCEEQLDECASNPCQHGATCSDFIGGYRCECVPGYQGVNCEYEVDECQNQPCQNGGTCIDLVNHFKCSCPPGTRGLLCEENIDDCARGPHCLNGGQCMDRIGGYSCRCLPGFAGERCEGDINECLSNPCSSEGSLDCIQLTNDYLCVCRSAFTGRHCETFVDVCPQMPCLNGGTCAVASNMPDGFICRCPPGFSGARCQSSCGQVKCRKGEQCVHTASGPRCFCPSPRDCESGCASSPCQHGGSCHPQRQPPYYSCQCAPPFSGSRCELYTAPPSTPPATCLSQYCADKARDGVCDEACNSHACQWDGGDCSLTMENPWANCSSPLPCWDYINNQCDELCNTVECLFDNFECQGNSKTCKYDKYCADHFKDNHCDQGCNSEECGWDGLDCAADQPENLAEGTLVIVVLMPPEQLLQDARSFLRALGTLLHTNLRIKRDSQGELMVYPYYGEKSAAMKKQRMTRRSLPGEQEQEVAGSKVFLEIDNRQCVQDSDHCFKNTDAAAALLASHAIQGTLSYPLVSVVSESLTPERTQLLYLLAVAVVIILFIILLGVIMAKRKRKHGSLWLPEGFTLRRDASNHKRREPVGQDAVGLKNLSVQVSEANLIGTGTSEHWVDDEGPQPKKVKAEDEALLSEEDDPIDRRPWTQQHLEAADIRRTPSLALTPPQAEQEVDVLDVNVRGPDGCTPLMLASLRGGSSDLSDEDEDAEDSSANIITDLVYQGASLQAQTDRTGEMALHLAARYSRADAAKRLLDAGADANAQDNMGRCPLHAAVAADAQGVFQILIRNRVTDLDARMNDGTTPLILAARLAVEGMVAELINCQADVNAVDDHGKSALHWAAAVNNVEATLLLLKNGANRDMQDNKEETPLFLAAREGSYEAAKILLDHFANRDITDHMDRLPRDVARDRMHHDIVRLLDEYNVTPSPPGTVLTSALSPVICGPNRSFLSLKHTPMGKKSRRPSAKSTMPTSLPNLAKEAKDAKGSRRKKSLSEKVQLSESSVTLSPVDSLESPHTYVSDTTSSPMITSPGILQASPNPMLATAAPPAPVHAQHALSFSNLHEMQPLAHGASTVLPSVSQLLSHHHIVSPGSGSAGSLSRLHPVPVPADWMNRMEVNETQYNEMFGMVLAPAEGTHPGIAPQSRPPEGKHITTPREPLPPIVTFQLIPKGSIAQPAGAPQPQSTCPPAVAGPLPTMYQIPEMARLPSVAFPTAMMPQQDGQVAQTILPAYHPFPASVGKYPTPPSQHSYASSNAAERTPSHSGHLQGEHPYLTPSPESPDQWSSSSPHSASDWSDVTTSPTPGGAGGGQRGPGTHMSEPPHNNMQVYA

In the case of `C=CC(COC(C)=O)NS(=O)(=O)c1ccc(Br)cc1` (stereo not given), the composite z-score in experiment [1] is -0.647; in experiment [2], 0.58; in [3], -0.105; in [4], 0.366; in experiment [5] it was 0.363; in experiment [6] it was 0.0456. The composite z-score in experiment [7] was 0.583; in experiment [9], 0.0296; in experiment [10] it was 0.174; in experiment [11] it was 0.1; in experiment [15], 0.185; in [17], 0.0216. Further, the composite z-score in experiment [18] turned out to be 0.598; in experiment [19] it was 0.604; in experiment [20], 0.0749. Also, the z-score in [8] is -0.747 (inactive); in experiment [12], -0.141 (inactive); in [13], -0.467 (inactive); in experiment [14], -0.9 (inactive); in experiment [16], -0.975 (inactive).

Consider `CCOC(=O)C1=C[C@@H](C(C)C)N(S(=O)(=O)c2ccc(C)cc2)[C@H]1c1ccc(C(C)C)cc1`, for which the composite z-score in experiment [1] was -0.462; in [2], 0.352; in experiment [3] it was -0.0647; in experiment [4], 0.543; in experiment [5], 1.52; in experiment [6] it was 0.609. Moreover, the composite z-score in experiment [7] was 0.683; in experiment [9], 0.937; in [10], -0.0754; in experiment [11] it was 1.25; in experiment [15], 3.02; in experiment [17], 0.112. The composite z-score in experiment [18] is 0.75; in experiment [19] it was 1.09; in experiment [20], -0.0381. In addition, the z-score in [8] was -1.89 (inactive); in experiment [12], 0.129 (inactive); in experiment [13] it was 2.04 (inactive); in [14] it was 0.612 (inactive); in experiment [16], -0.35 (inactive).

For the compound `CC(=O)NCCCC[C@@H]1NC(=O)[C@H]2C[C@@H](C(=O)NCCCCCC[N+](C)(C)C)[C@@H](c3cccc(OCCO)c3)N2C1=O`, the composite z-score in experiment [1] is -0.374; in experiment [2] it was 0.645; in experiment [3], -0.0894; in experiment [4], 0.245; in experiment [5], 0.117; in [6], 1.5. For the same compound, the composite z-score in experiment [7] is 1.42; in [9], -0.0568; in [10] it was -0.201; in experiment [11] it was 1.53; in [15], 2.98; in experiment [17], -0.16. The figures for the composite z-score in [18], in [19] and in [20] were 1.19, 0.97 and -0.0967, respectively. Moreover, the z-score in experiment [8] is 5.18 (inactive); in [12] it was -0.752 (inactive); in experiment [13], 0.0936 (inactive); in experiment [14], -0.425 (inactive); in [16] it was 1.23 (inactive).

Take `COc1ccc([Si](C)(C)[C@@H]2[C@@H](CC(=O)N(CCO)Cc3ccccc3)O[C@]3(C(=O)N(C)c4ccccc43)[C@H]2C)cc1`: the composite z-score in experiment [1] is 1.02; in experiment [2] it was -0.135; in experiment [3], -0.0336; in experiment [4], 0.628; in experiment [5], 0.525; in [6], 0.872. In addition, the composite z-score in experiment [7] is 1.11; in experiment [9] it was 1.21; in experiment [10], 0.411; in experiment [11] it was 1.54; in experiment [15] it was 1.81; in experiment [17] it was 0.512. Besides, the composite z-score in [18] amounted to 1.21; in [19], 0.963; in [20] it was 0.238. Moreover, the z-score in experiment [8] was -2.19 (inactive); in experiment [12] it was -0.943 (inactive); in experiment [13], 0.14 (inactive); in experiment [14], 0.451 (inactive); in [16], -0.0145 (inactive).

Consider `CC(C)N1C(=O)C[C@@](C(=O)NCc2ccccc2)(c2ccc([N+](=O)[O-])cc2)[C@H]1c1ccc(CO)cc1`, for which the composite z-score in experiment [1] is 0.539; in experiment [2], 1.22; in experiment [3], -0.138; in experiment [4] it was -0.136; in [5], 0.0796; in experiment [6], -0.524. The composite z-score in experiment [7] was 1.25; in experiment [9], -0.699; in experiment [10], -0.201; in experiment [11], 1.01; in [15], 3.48; in experiment [17] it was 0.16. Moreover, the composite z-score in experiment [18] is -0.112; in experiment [19] it was 0.199; in [20], -0.167. In addition, the z-score was 0.167 (inactive) in experiment [8]; 0.296 (inactive) in [12]; -0.203 (inactive) in experiment [13]; -0.881 (inactive) in experiment [14]; 0.796 (inactive) in [16].
